Bioassay records deposited in PubChem BioAssay by National Center for Advancing Translational Sciences (NCATS).
Sampled rows, rich in hits. Any-hit rate of the full collection: about 15%.
RORgamma inh – blocks mouse ROR gamma transcriptional activity. P51450. Drosophila S2 Gal4-RORgamma UAS-luciferase reporter, 20 h. Potency, µM (top dose mostly 53.6 µM), for the others: at the top dose activity change, negative = inhibition, most hits filed as inhibitors. actives 5.4% (n = 310,000). AID 2551; also: nearly all actives have a fitted effect of over 60% in size
Target sequence (P51450 whole entry, looked up, the tested form may be a part): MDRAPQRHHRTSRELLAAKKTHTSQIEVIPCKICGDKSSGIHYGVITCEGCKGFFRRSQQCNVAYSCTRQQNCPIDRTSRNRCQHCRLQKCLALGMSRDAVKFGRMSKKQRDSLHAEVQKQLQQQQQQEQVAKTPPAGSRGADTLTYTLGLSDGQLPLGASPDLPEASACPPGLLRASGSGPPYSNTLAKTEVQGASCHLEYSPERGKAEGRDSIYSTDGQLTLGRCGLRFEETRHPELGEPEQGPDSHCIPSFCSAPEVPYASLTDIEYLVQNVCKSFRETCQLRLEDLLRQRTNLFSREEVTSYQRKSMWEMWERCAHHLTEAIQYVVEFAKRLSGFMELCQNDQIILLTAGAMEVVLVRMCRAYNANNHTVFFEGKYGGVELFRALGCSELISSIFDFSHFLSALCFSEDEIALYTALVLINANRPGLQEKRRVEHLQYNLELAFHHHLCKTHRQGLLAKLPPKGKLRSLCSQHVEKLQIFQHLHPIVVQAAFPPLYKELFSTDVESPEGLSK
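Drosophila Schneider cells stably carrying a metallothionein-driven Gal4 DBD–ROR gamma fusion and a UAS-Photinus luciferase reporter were exposed to compound for 1 hr, then induced with copper sulfate (700 uM final) for 20 hr at ambient temperature before luminescence reading.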
DT40 TDP1 no CPT – qHTS for Inhibitors of human tyrosyl-DNA phosphodiesterase 1 (TDP1): qHTS in cells in absence of CPT. DT40 Tdp1-/- hTDP1 cells, no CPT, ATP luminescence, 48 h. actives 15% (n = 420,000). Potency, µM (doses to about 46.2 µM), inactives show at the highest dose activity change, negative = growth inhibition, actives largely listed as inhibitors. AID 686978, 2013; also: nearly all actives have a fitted effect of over 55% in size
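A cellular qHTS used chicken DT40 cells lacking endogenous Tdp1 but carrying stably transfected human TDP1. Compounds were applied without camptothecin, and cell growth kinetics were judged by ATP-dependent luminescence after ≥48 hr.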
ALOX12 inh – blocks human arachidonate 12S-lipoxygenase; P18054; purified 12hLO, xylenol orange hydroperoxide absorbance; Potency, µM (doses to about 108 µM), without a hit: top-dose activity change, negative = inhibition, most hits filed as inhibitors; actives 1.1% (n = 580,000); AID 1671190
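Purified human 12hLO at 150 nM in 25 mM Hepes, 0.01% Triton X-100, pH 7.0, preincubated 15 min at room temperature with compound. Reaction started with 40 uM arachidonic acid, 30 min at room temperature. Hydroperoxide measured by Fe-xylenol orange, 573/405 nm absorbance ratio.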
Gal4-VP16 FLuc – counter-screen for ROR gamma inhibitors: Gal4-VP16 reporter | actives 3.5% (n = 310,000) | Drosophila S2 Gal4-VP16 UAS-luciferase, luminescence, 20 h | Potency, µM (highest dose often 53.6 µM), for the others: at the top dose activity, negative = inhibition, most hits filed as inhibitors | AID 2546;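 also: Gal4-VP16 expression switched on by copper sulfate through the metallothionein promoter; nearly all actives have a fitted effect of over 50% in size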
TDP1 cell CPT – DT40-hTDP1 cell growth loss with CPT; Potency, µM (doses to about 46.2 µM), without a hit: top-dose activity change, negative = growth inhibition, most hits filed as inhibitors; actives 12% (n = 420,000); AID 686979; chicken DT40 Tdp1-/-;hTDP1 cells + 20 nM CPT, ATP luminescence, 48 h; also: nearly all actives have a fitted effect of over 55% in size
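Cell growth measured by CellTiter-Glo luminescence after a minimum 48 h, 37 C compound exposure with 20 nM CPT in Tdp1-knockout DT40 cells stably expressing hTDP1, seeded 400/well; qHTS titration format.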
ELG1 DNA repair – inhibitors of ELG1-dependent DNA repair in HEK293T cells; HEK293T ELG1-luciferase reporter, luminescence, 16 h; DNA damage induced by 5-fluorouridine; Potency, µM (titrated, usually from 46.1 µM), without a hit: at the highest dose activity change, negative = inhibition, actives largely listed as inhibitors; actives 2.3% (n = 330,000); also: nearly all actives have a fitted effect of over 55% in size
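Cells (2,000 per well) received 5-fluorouridine plus test compound or DMSO and were incubated 16 hr at 37 °C, 5% CO2. Luciferase activity was read by luminescence 30 min after ONE-Glo addition; signal suppression marked inhibition of damage-induced ELG1 function.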
The depositor's hits bear a star; [ ] = another dose, or the depositor's remark. Calls follow the shape of the dose curve; as a rule, active = well fitted curve in the direction sought with a large enough effect; inconclusive = small, poorly fitted or top-dose-only effect, or another doubt; inactive = no such curve, though single readings can be large; an effect the other way counts as inactive or inconclusive. % is scaled to controls: 0 for no effect and ±100 for the full control effect; potency is read from the fitted curve at half-maximal effect.

How did CCOc1cc(/C=N/NC(=O)Cn2nc([N+](=O)[O-])cc2C)cc(Br)c1OCc1ccccc1C do in these assays?
RORgamma inh: inconclusive; DT40 TDP1 no CPT: inconclusive; ALOX12 inh: 0%; Gal4-VP16 FLuc: -18%; TDP1 cell CPT: 23µM*; ELG1 DNA repair: inconclusive

Results for COc1ccc(NC(=O)CCCS(=O)(=O)c2nc(-c3ccc(OC)c(OC)c3)cc(C(F)(F)F)n2)cc1OC ?
DT40 TDP1 no CPT: 1.6µM*; ALOX12 inh: -19%; TDP1 cell CPT: 1.6µM*

What do the screens show for `COc1ccccc1/C=C\C=N\n1c(C2CCCCC2)n[nH]c1=S`?
RORgamma inh: 2.2µM*; DT40 TDP1 no CPT: inconclusive; ALOX12 inh: inconclusive; Gal4-VP16 FLuc: inconclusive; TDP1 cell CPT: inconclusive; ELG1 DNA repair: inconclusive

What do the screens show for `COc1ccccc1-c1c(C)oc2c(CN3CCCCC3C)c(O)ccc2c1=O` (centres undefined)?
RORgamma inh: -14%; DT40 TDP1 no CPT: 13%; ALOX12 inh: 0%; Gal4-VP16 FLuc: -10%; TDP1 cell CPT: 3%; ELG1 DNA repair: 16%

How did Nc1nc(N)c2ncn(C3C=CC(CO)C3)c2n1 (centres undefined) do in these assays?
DT40 TDP1 no CPT: 9.2µM*; ALOX12 inh: inconclusive; TDP1 cell CPT: 6.5µM*

How did CCOc1ccc(-c2c(C(=O)N/N=C(\C)c3cccs3)nnn2-c2nonc2N)cc1 do in these assays?
RORgamma inh: -44%; DT40 TDP1 no CPT: 22%; ALOX12 inh: 1%; Gal4-VP16 FLuc: -10%; TDP1 cell CPT: 8%; ELG1 DNA repair: inconclusive

Results for COc1cc(SC)ccc1C(=O)NC1CCCc2ccccc21 (centres undefined) ?
RORgamma inh: 0%; DT40 TDP1 no CPT: inconclusive; ALOX12 inh: 1%; Gal4-VP16 FLuc: inconclusive; TDP1 cell CPT: inconclusive; ELG1 DNA repair: inconclusive

Results for O=C(NCc1ccccc1F)Nc1ccc2oc(C3CC3)nc2c1 ?
ALOX12 inh: -4%

Results for COc1cccc(/C=N/NC(=O)CNC(=O)COc2cccc(C)c2)c1O ?
RORgamma inh: 0.28µM*; DT40 TDP1 no CPT: 18µM*; ALOX12 inh: -6%; Gal4-VP16 FLuc: 2.2µM*; TDP1 cell CPT: 7.3µM*; ELG1 DNA repair: inconclusive

What do the screens show for `O=c1c2ccccc2[nH]c(=S)n1CCCN1CCN(C2CCCCC2)CC1`?
RORgamma inh: 24%[0.365 µM]; DT40 TDP1 no CPT: -16%; ALOX12 inh: inconclusive; TDP1 cell CPT: 17%; ELG1 DNA repair: 8%

What do the screens show for `Cc1cccc(C)c1OCC(=O)NCc1nnc(SCC(=O)NC2CCCCC2C)n1C` (centres undefined)?
RORgamma inh: -18%; DT40 TDP1 no CPT: -8%; ALOX12 inh: 7.1µM*; Gal4-VP16 FLuc: -3%; TDP1 cell CPT: -20%; ELG1 DNA repair: 0%

What do the screens show for `COc1ccc(C2=NN(C(C#N)c3ccc(OC)c(OC)c3)C(c3ccccc3)C2)cc1` (centres undefined)?
RORgamma inh: inconclusive; DT40 TDP1 no CPT: 21µM*; ALOX12 inh: inconclusive; Gal4-VP16 FLuc: inconclusive; TDP1 cell CPT: inconclusive; ELG1 DNA repair: inconclusive

What do the screens show for `COc1ccc(C(=O)NC(=S)Nc2cccnc2)cc1Cl`?
RORgamma inh: 10µM*; DT40 TDP1 no CPT: inconclusive; ALOX12 inh: 15%; Gal4-VP16 FLuc: -8%; TDP1 cell CPT: -16%; ELG1 DNA repair: 23%

Results for CC(=O)Nc1cccc(C(=O)/C=C/c2ccc(F)cc2)c1 ?
RORgamma inh: 13µM*; DT40 TDP1 no CPT: 4.6µM*; ALOX12 inh: -24%; Gal4-VP16 FLuc: inconclusive; TDP1 cell CPT: 2.3µM*; ELG1 DNA repair: inconclusive

How did O=C(Nc1ncn[nH]1)C1CC(=O)N(c2ccc3c(c2)OCCO3)C1 (centres undefined) do in these assays?
ALOX12 inh: 8%

How did Clc1ccc(-c2noc(-c3ccncc3)n2)cc1 do in these assays?
ALOX12 inh: 6%

Results for CCOC(=O)CSc1nc(-c2cccc(C)c2)nc2c1COC(C)(C)C2 ?
ALOX12 inh: -2%

How did Cc1ccc(S(=O)(=O)NCc2ccc(C(=O)N3CCc4ccccc4C3)cc2)cc1 do in these assays?
RORgamma inh: 21%; DT40 TDP1 no CPT: 29µM*; ALOX12 inh: -2%; Gal4-VP16 FLuc: 0%; TDP1 cell CPT: inconclusive; ELG1 DNA repair: inconclusive

Results for COc1cc(Nc2ncnc3onc(-c4ccc(Cl)cc4)c23)cc(OC)c1 ?
DT40 TDP1 no CPT: 21µM*; ALOX12 inh: -14%; TDP1 cell CPT: inconclusive

Results for COc1ccc(-c2sc3ccc(N4CCOCC4)cc3c2-c2ccc(O)cc2)cc1 ?
DT40 TDP1 no CPT: inconclusive; ALOX12 inh: -19%; TDP1 cell CPT: inconclusive; ELG1 DNA repair: -5%

What do the screens show for `CNCCN1C(=O)CC[C@H]2CN(C(=O)c3cnc4c(c3)CCCC4)CC[C@H]21`?
ALOX12 inh: 23%

How did Cc1ccc2c(ccc[n+]2CC(=O)c2ccccc2)c1 do in these assays?
RORgamma inh: 5%; DT40 TDP1 no CPT: -29%; ALOX12 inh: 2%; Gal4-VP16 FLuc: -9%; TDP1 cell CPT: inconclusive; ELG1 DNA repair: 0%

Results for COc1ccc(OC2CCN(S(=O)(=O)c3cccc(F)c3)CC2)cc1 ?
RORgamma inh: 21%; DT40 TDP1 no CPT: inconclusive; ALOX12 inh: -4%; Gal4-VP16 FLuc: 3%; TDP1 cell CPT: inconclusive; ELG1 DNA repair: inconclusive

How did Cc1ccc(CN2CCn3nnc(CCC(=O)NCc4ccccc4)c3C2)o1 do in these assays?
ALOX12 inh: -16%

Results for Cc1ccc(S(=O)(=O)NC(C)CN2CCOCC2)cc1F (centres undefined) ?
ALOX12 inh: -19%

How did COc1ccccc1N1CCN(C(=O)c2cc(C)oc2C)CC1 do in these assays?
RORgamma inh: -5%; DT40 TDP1 no CPT: inconclusive; ALOX12 inh: 0%; Gal4-VP16 FLuc: -10%; TDP1 cell CPT: -14%; ELG1 DNA repair: -5%

What do the screens show for `Cc1ccc(S(=O)(=O)c2cn(C)c3cc(N4CCN(c5ccccc5)CC4)c(F)cc3c2=O)cc1`?
DT40 TDP1 no CPT: 7.3µM*; ALOX12 inh: -11%; TDP1 cell CPT: inconclusive

How did CN(C(=O)c1ccoc1)c1ccc2ccccc2c1 do in these assays?
RORgamma inh: -29%; DT40 TDP1 no CPT: inconclusive; ALOX12 inh: -12%; Gal4-VP16 FLuc: -8%; TDP1 cell CPT: 13µM*; ELG1 DNA repair: -9%

How did CCOc1ccc(S(=O)(=O)Nc2nc3ccccc3nc2Cl)cc1 do in these assays?
RORgamma inh: 30%; DT40 TDP1 no CPT: 21µM*; ALOX12 inh: 0%; Gal4-VP16 FLuc: -28%; TDP1 cell CPT: inconclusive; ELG1 DNA repair: -15%

How did Cc1noc(C)c1Cn1cnc(-c2ccccc2)c1-c1ccc(CO)o1 do in these assays?
ALOX12 inh: 44%
